Assay results from paper PMC9911399, “Two distinct binding modes provide the RNA-binding protein RbFox with extraordinary sequence specificity”.
Positions count from the first letter of the chain named. Whole data set: some 16,000 sequences, median “ka relative to ugcaugu” near 0.0091, cut for the highest 2% near 0.032. This is one part of a sample in which the highest values are shown more often than they occur.

T1: RBFOX1 RRM (Homo sapiens, UniProt Q9NWB1 109-208)
T1 sequence: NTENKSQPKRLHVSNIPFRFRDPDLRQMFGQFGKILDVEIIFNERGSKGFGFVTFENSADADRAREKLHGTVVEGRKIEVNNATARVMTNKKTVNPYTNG

B1: AAACACU (DNA:RNA)
RNA: GGGAGACCGGAAUUCAGAUUGUCCAAACACUUUAAAUCCCGUCGUAGCCACCA
DNA 1: CAATCTGAATTCCGGTCTCCC
DNA 2: TGGTGGCTACGACGGGATT
B2: GCGCAGU (DNA:RNA)
RNA: B1 RNA with A25G, A26C, A27G, C30G
DNA 1: CAATCTGAATTCCGGTCTCCC
DNA 2: TGGTGGCTACGACGGGATT
B3: GUUGUGG (DNA:RNA)
RNA: GGGAGACCGGAAUUCAGAUUGUCCGUUGUGGUUAAAUCCCGUCGUAGCCACCA
DNA 1: CAATCTGAATTCCGGTCTCCC
DNA 2: TGGTGGCTACGACGGGATT
B4: CGGAACG (DNA:RNA)
RNA: B1 RNA with A25C, A26G, A27G, C28A, U31G
DNA 1: CAATCTGAATTCCGGTCTCCC
DNA 2: TGGTGGCTACGACGGGATT
B5: GGGAACG (DNA:RNA)
RNA: B1 RNA with A25G, A26G, A27G, C28A, U31G
DNA 1: CAATCTGAATTCCGGTCTCCC
DNA 2: TGGTGGCTACGACGGGATT
B6: GGAACGU (DNA:RNA)
RNA: B1 RNA with A25G, A26G, C28A, A29C, C30G
DNA 1: CAATCTGAATTCCGGTCTCCC
DNA 2: TGGTGGCTACGACGGGATT
B7: UGGAACG (DNA:RNA)
RNA: B1 RNA with A25U, A26G, A27G, C28A, U31G
DNA 1: CAATCTGAATTCCGGTCTCCC
DNA 2: TGGTGGCTACGACGGGATT
B8: CCGAACG (DNA:RNA)
RNA: B1 RNA with A25C, A26C, A27G, C28A, U31G
DNA 1: CAATCTGAATTCCGGTCTCCC
DNA 2: TGGTGGCTACGACGGGATT
B9: GAGAACG (DNA:RNA)
RNA: B1 RNA with A25G, A27G, C28A, U31G
DNA 1: CAATCTGAATTCCGGTCTCCC
DNA 2: TGGTGGCTACGACGGGATT
B10: UGGACCG (DNA:RNA)
RNA: B1 RNA with A25U, A26G, A27G, C28A, A29C, U31G
DNA 1: CAATCTGAATTCCGGTCTCCC
DNA 2: TGGTGGCTACGACGGGATT
B11: GUUAACG (DNA:RNA)
RNA: B3 RNA with G28A, U29A, G30C
DNA 1: CAATCTGAATTCCGGTCTCCC
DNA 2: TGGTGGCTACGACGGGATT
B12: GUGAACG (DNA:RNA)
RNA: B3 RNA with U27G, G28A, U29A, G30C
DNA 1: CAATCTGAATTCCGGTCTCCC
DNA 2: TGGTGGCTACGACGGGATT
B13: AUUCACC (DNA:RNA)
RNA: B1 RNA with A26U, A27U, U31C
DNA 1: CAATCTGAATTCCGGTCTCCC
DNA 2: TGGTGGCTACGACGGGATT
B14: GAGUUGU (DNA:RNA)
RNA: B3 RNA with U26A, U27G, G28U, G31U
DNA 1: CAATCTGAATTCCGGTCTCCC
DNA 2: TGGTGGCTACGACGGGATT
B15: CAACGAU (DNA:RNA)
RNA: B1 RNA with A25C, A29G, C30A
DNA 1: CAATCTGAATTCCGGTCTCCC
DNA 2: TGGTGGCTACGACGGGATT
B16: AACCAAC (DNA:RNA)
RNA: B1 RNA with A27C, C30A, U31C
DNA 1: CAATCTGAATTCCGGTCTCCC
DNA 2: TGGTGGCTACGACGGGATT
B17: GAAACCA (DNA:RNA)
RNA: B1 RNA with A25G, C28A, A29C, U31A
DNA 1: CAATCTGAATTCCGGTCTCCC
DNA 2: TGGTGGCTACGACGGGATT
B18: UUUAAUU (DNA:RNA)
RNA: B1 RNA with A25U, A26U, A27U, C28A, C30U
DNA 1: CAATCTGAATTCCGGTCTCCC
DNA 2: TGGTGGCTACGACGGGATT
B19: CUGAUGU (DNA:RNA)
RNA: B3 RNA with G25C, U27G, G28A, G31U
DNA 1: CAATCTGAATTCCGGTCTCCC
DNA 2: TGGTGGCTACGACGGGATT
B20: GUGCAUG (DNA:RNA)
RNA: B3 RNA with U27G, G28C, U29A, G30U
DNA 1: CAATCTGAATTCCGGTCTCCC
DNA 2: TGGTGGCTACGACGGGATT
B21: UUGCAUG (DNA:RNA)
RNA: B1 RNA with A25U, A26U, A27G, C30U, U31G
DNA 1: CAATCTGAATTCCGGTCTCCC
DNA 2: TGGTGGCTACGACGGGATT
B22: GUGCAUA (DNA:RNA)
RNA: B1 RNA with A25G, A26U, A27G, C30U, U31A
DNA 1: CAATCTGAATTCCGGTCTCCC
DNA 2: TGGTGGCTACGACGGGATT
B23: UUGCAAA (DNA:RNA)
RNA: B1 RNA with A25U, A26U, A27G, C30A, U31A
DNA 1: CAATCTGAATTCCGGTCTCCC
DNA 2: TGGTGGCTACGACGGGATT
B24: UUGCAAG (DNA:RNA)
RNA: B1 RNA with A25U, A26U, A27G, C30A, U31G
DNA 1: CAATCTGAATTCCGGTCTCCC
DNA 2: TGGTGGCTACGACGGGATT
B25: UUGCAUA (DNA:RNA)
RNA: B1 RNA with A25U, A26U, A27G, C30U, U31A
DNA 1: CAATCTGAATTCCGGTCTCCC
DNA 2: TGGTGGCTACGACGGGATT
B26: GUGCAAG (DNA:RNA)
RNA: B3 RNA with U27G, G28C, U29A, G30A
DNA 1: CAATCTGAATTCCGGTCTCCC
DNA 2: TGGTGGCTACGACGGGATT
B27: GUGCAUC (DNA:RNA)
RNA: B1 RNA with A25G, A26U, A27G, C30U, U31C
DNA 1: CAATCTGAATTCCGGTCTCCC
DNA 2: TGGTGGCTACGACGGGATT
B28: UUGCAUC (DNA:RNA)
RNA: B1 RNA with A25U, A26U, A27G, C30U, U31C
DNA 1: CAATCTGAATTCCGGTCTCCC
DNA 2: TGGTGGCTACGACGGGATT
B29: CCUGUAG (DNA:RNA)
RNA: B3 RNA with G25C, U26C, G30A
DNA 1: CAATCTGAATTCCGGTCTCCC
DNA 2: TGGTGGCTACGACGGGATT
B30: UCGAGAU (DNA:RNA)
RNA: B1 RNA with A25U, A26C, A27G, C28A, A29G, C30A
DNA 1: CAATCTGAATTCCGGTCTCCC
DNA 2: TGGTGGCTACGACGGGATT
B31: UGCCACG (DNA:RNA)
RNA: B1 RNA with A25U, A26G, A27C, U31G
DNA 1: CAATCTGAATTCCGGTCTCCC
DNA 2: TGGTGGCTACGACGGGATT
B32: UGCACCC (DNA:RNA)
RNA: B1 RNA with A25U, A26G, A27C, C28A, A29C, U31C
DNA 1: CAATCTGAATTCCGGTCTCCC
DNA 2: TGGTGGCTACGACGGGATT
B33: CUGCACG (DNA:RNA)
RNA: B1 RNA with A25C, A26U, A27G, U31G
DNA 1: CAATCTGAATTCCGGTCTCCC
DNA 2: TGGTGGCTACGACGGGATT
B34: UGCACCG (DNA:RNA)
RNA: B1 RNA with A25U, A26G, A27C, C28A, A29C, U31G
DNA 1: CAATCTGAATTCCGGTCTCCC
DNA 2: TGGTGGCTACGACGGGATT
B35: UGCACGU (DNA:RNA)
RNA: B1 RNA with A25U, A26G, A27C, C28A, A29C, C30G
DNA 1: CAATCTGAATTCCGGTCTCCC
DNA 2: TGGTGGCTACGACGGGATT
B36: CUGCACC (DNA:RNA)
RNA: B1 RNA with A25C, A26U, A27G, U31C
DNA 1: CAATCTGAATTCCGGTCTCCC
DNA 2: TGGTGGCTACGACGGGATT

Target: T1, RBFOX1 RRM
Assay: EMSA; HiTS-Eq, 1 nM pool, 10 min; buffer printed only for the single-RNA assays: 10 mM Tris pH 7.5, 150 mM NaCl, 3.4 mM EDTA, 0.001% NP-40, 30 C
Details: tags: His6 N-terminal (pET28a); label: 5' 32P
How it was run: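 Purified RbFox RRM, wild type or mutant, was incubated for 10 min in 50 µL with 1 nM of a 5′-radiolabelled RNA pool carrying 7 randomized nucleotides, whose flanks were annealed to DNA oligonucleotides, over a series of increasing protein concentrations. Unbound RNA was resolved on 8% native PAGE, cut out, reverse-transcribed, barcoded by PCR and sequenced on an Illumina HiSeq 2500. Relative association constants were derived from changes in read counts for each RNA species versus the control reaction and normalised to the cognate motif.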

Row | Binder | binding signal
1 | B1 | 0.00096 KA relative to UGCAUGU
2 | B2 | 0.0136 KA relative to UGCAUGU
3 | B3 | 0.0184 KA relative to UGCAUGU
4 | B4 | 0.0344 KA relative to UGCAUGU
5 | B5 | 0.0367 KA relative to UGCAUGU
6 | B6 | 0.0248 KA relative to UGCAUGU
7 | B7 | 0.0367 KA relative to UGCAUGU
8 | B8 | 0.0118 KA relative to UGCAUGU
9 | B9 | 0.0165 KA relative to UGCAUGU
10 | B10 | 0.0269 KA relative to UGCAUGU
11 | B11 | 0.0101 KA relative to UGCAUGU
12 | B12 | 0.0163 KA relative to UGCAUGU
13 | B13 | 0.00129 KA relative to UGCAUGU
14 | B14 | 0.0179 KA relative to UGCAUGU
15 | B15 | 0.00177 KA relative to UGCAUGU
16 | B16 | 0.000641 KA relative to UGCAUGU
17 | B17 | 0.00223 KA relative to UGCAUGU
18 | B18 | 0.00658 KA relative to UGCAUGU

Row | Binder | binding signal
19 | B19 | 0.0201 KA relative to UGCAUGU
20 | B20 | 1 KA relative to UGCAUGU
21 | B21 | 1 KA relative to UGCAUGU
22 | B22 | 0.0221 KA relative to UGCAUGU
23 | B23 | 0.0109 KA relative to UGCAUGU
24 | B24 | 0.0333 KA relative to UGCAUGU
25 | B25 | 0.0139 KA relative to UGCAUGU
26 | B26 | 0.0274 KA relative to UGCAUGU
27 | B27 | 0.0315 KA relative to UGCAUGU
28 | B28 | 0.022 KA relative to UGCAUGU
29 | B29 | 0.00969 KA relative to UGCAUGU
30 | B30 | 0.00776 KA relative to UGCAUGU
31 | B31 | 0.0198 KA relative to UGCAUGU
32 | B32 | 0.0142 KA relative to UGCAUGU
33 | B33 | 0.616 KA relative to UGCAUGU
34 | B34 | 0.0145 KA relative to UGCAUGU
35 | B35 | 0.514 KA relative to UGCAUGU
36 | B36 | 0.0128 KA relative to UGCAUGU
